High-throughput results deposited in PubChem BioAssay by National Center for Advancing Translational Sciences (NCATS).
Pf growth 48h: P. falciparum growth inhibition at 48 hours (one generation) | Potency, µM (titrated, usually from 28.7 µM), hits mostly inhibitors | AID 504832 | P. falciparum luciferase growth in erythrocytes, 48 h | actives 5.9% (n = 310,000)
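Read-out is firefly luciferase luminescence from an integrated reporter in P. falciparum, so falling signal marks reduced parasite growth. Infected erythrocytes were at 2% hematocrit and 0.1% parasitemia (final) in Albumax-supplemented RPMI 1640.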
CHX counter: affects cycloheximide protein synthesis inhibition readout, counter-screen; cell reporter, cycloheximide protein synthesis inhibition counterscreen; max response, %; actives 12% (n = 300,000); AID 2314; in the data active means max response mostly above about 13%, no sharp cut-off; inactive means mostly below about 14%; further: read at 38.3 µM for the half of the compounds with a filed dose
Shiga inhibitor: inhibitors of Shiga toxin in Vero cells; actives 9.2% (n = 290,000); inhibition, % at 38.7 µM; AID 2315; Vero cells, Shiga toxin protein synthesis inhibition reporter; in the data active means inhibition mostly above about 28%, no sharp cut-off; inactive means mostly below about 43%
NS1 inh: inhibitors of influenza NS1 protein function; Potency, µM (doses to about 46.1 µM); actives 0.4% (n = 270,000); AID 2326; calls by dose curve; further: actives are rising curves; nearly all actives have a fitted effect of over 50% in size
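S. cerevisiae expressing influenza A NS1, grown in glucose, washed, then diluted 1:100 into pH 6.0 -URA galactose medium with 23 nl compound. Growth recovery read as OD600; NS1-free strain serves as control.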
Pf growth 96h: inhibits malaria parasite growth, 96 h; P. falciparum luciferase reporter growth, 96 h; Potency, µM (doses to about 28.7 µM), actives largely listed as inhibitors; actives 6.9% (n = 320,000)
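Erythrocytes infected with luciferase-expressing P. falciparum were dispensed at 2% hematocrit and 0.05% parasitemia (final), then incubated with compounds 96 hours at 37 C in 5% CO2. Luminescence after detection reagent addition reported growth.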
FBPA Giardia inh: blocks Giardia fructose-bisphosphate aldolase activity | actives 0.71% (n = 290,000) | Potency, µM (titrated, usually from 59.6 µM), usual class: inhibitors | purified Giardia FBPA | A8B2U2; further: nearly all actives have a fitted effect of over 55% in size
Target sequence (A8B2U2 whole entry, looked up): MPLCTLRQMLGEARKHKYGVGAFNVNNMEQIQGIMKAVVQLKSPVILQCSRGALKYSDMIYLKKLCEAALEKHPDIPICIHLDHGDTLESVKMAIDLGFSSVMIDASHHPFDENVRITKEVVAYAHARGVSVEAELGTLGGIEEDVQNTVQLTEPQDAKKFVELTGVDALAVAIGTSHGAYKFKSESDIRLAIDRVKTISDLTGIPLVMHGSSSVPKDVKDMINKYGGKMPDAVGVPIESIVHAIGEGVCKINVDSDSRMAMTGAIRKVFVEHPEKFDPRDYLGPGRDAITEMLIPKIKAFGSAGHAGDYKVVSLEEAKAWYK
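Giardia FBPA (40 nM reagent) was preincubated 10 min at RT with compound (up to 57.5 uM final), then substrate plus GAPDH/TPI/NAD/arsenate coupling system with diaphorase/resazurin was added; resorufin fluorescence (525/598 nm) was read after 20 min.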
A number is an active result; 0 = inactive; ? = inconclusive; - = no result given; [ ] = dose if it differs, or a comment. Most compounds without a hit are left out; they make up all but 21% or so of the library. Unless noted, the call rests on the fitted dose curve; in most records, active means well fitted curve in the direction sought with a large enough effect; inconclusive means small, poorly fitted or top-dose-only effect, or another doubt; inactive means no such curve, though single readings can be large; an effect the other way counts as inactive or inconclusive.

SMILES	Pf growth 48h	CHX counter	Shiga inhibitor	NS1 inh	Pf growth 96h	FBPA Giardia inh
O=C(Nc1sc2c(c1C(=O)O)CCC2)c1ccccc1Cl	?	0	-	0	0	0
Cc1cc(C)c(NC(=O)NC2CCCCC2)c(C)c1	0	0	0	0	0	0
CC(C)CN(CCNC(=O)c1cn(C)c2ccc(S(=O)(=O)N3CCCC3)cc2c1=O)CC(C)C	0	0	0	0	9.28µM	-
C/C(=N\Nc1ccc(C(=O)O)cc1)c1ccc(-n2ccnc2)cc1	0	74	88	-	0	0
Cn1c(N)c(C(=O)/C=C/c2ccccc2)c(=O)[nH]c1=O	0	48	69	0	0	0
Cc1ccc(NC(=O)c2ccccc2OCC(=O)Nc2ccccc2F)cc1S(=O)(=O)N(C)C	9.28µM	-	-	-	7.38µM	-
O=c1[nH]c(-c2ccccn2)nc2sc(-c3ccccc3)cc12	0	48.8	118.4	-	?	?
O=C1C(Cl)=C(Nc2ccc(O)cc2)C(=O)c2ccccc21	?	22.7	47.6	0	0	?
COc1ccc(NC(=O)NC23CC4CC(CC(C4)C2)C3)cc1OC	?	0	0	0	?	0
O=C(/C=C/c1cc([N+](=O)[O-])ccc1OC(F)F)Nc1cccc(OC(F)F)c1	?	0	0	0	8.28µM	0
CCN=C1SC(C(=O)Nc2cccc(C(=O)O)c2)CC(=O)N1CC (stereo not given)	0	0	0	0	13µM	0
COc1ccccc1CNC(=O)CN1C(=O)CSc2ccc(S(=O)(=O)N3CCCC3)cc21	13µM	0	0	-	?	0
COc1ccc(OC)c(-c2nn(-c3ccccc3)cc2C(=O)NCC(c2ccco2)N2CCCC2)c1 (stereo not given)	9.3µM	-	-	-	?	-
Cc1c(Cl)cccc1NC(=O)Cn1cc(C(F)(F)F)cc(Cl)c1=O	?	0	0	0	?	0
CCNC(=S)N(CCO)Cc1cc2cc3c(cc2[nH]c1=O)OCO3	0	0	-	0	0	0
COCC(C)N=C1NN=C(c2ccc(NC(C)=O)cc2)CS1 (stereo not given)	0	22	0	-	0	0
CC1CCCN(Cc2csc(N)n2)C1 (stereo not given)	0	0	0	-	0	0
CC1CCCC(C)N1/N=C/c1ccc(Cl)cc1 (stereo not given)	-	0	0	0	0	0
Cc1ccc(C)c(S(=O)(=O)NC(C)C(=O)NCc2ccccn2)c1 (stereo not given)	0	0	0	0	0	-
CC1=NN(c2ccccc2)C(=O)C1C=Nc1ccc(N(C)C)cc1 (stereo not given)	?	16.8	39.5	0	?	?
C=C1CCC(O)C/C1=C/C=C1\CCC[C@]2(C)[C@@H]([C@H](C)/C=C/[C@H](C)C(C)C)CC[C@@H]12 (stereo not given in full)	0	-	-	-	?	-
COc1ccccc1COc1ccc2c(C)c(CC(=O)O)c(=O)oc2c1C	0	0	0	0	6.6µM	0
O=C(Cn1cccc1C(=O)c1ccccc1)NCc1ccccn1	0	0	0	0	0	0
CCC(C)NCCOCCOc1ccc(C)cc1OC (stereo not given)	0	0	0	0	0	0
Cc1cc(N2CCN(C)CC2)nc2ccc(NC(=S)N3CCN(c4cccc(Cl)c4)CC3)cc12	?	0	0	0	0	0
SMILES	Pf growth 48h	CHX counter	Shiga inhibitor	NS1 inh	Pf growth 96h	FBPA Giardia inh
CCC(OC(=O)C1=Cc2ccccc2OC1)C(=O)NCc1ccco1 (stereo not given)	0	0	0	0	?	0
Cc1ccccc1-c1nnc(-c2cccs2)o1	0	58	85	0	0	0
CCCCCCCCCCCCCCCCCC(=O)NCC(COP(=O)([O-])OCC[N+](C)(C)C)OCC (stereo not given)	-	-	-	0	-	0
CN(C(=S)NC1CCCCC1)C1(c2ccccc2Cl)CCCCC1=O (stereo not given)	11.7µM	0	0	0	?	0
Cc1ccc(N(CC(=O)NCc2ccccc2Cl)S(=O)(=O)c2c(C)noc2C)cc1	?	0	0	0	?	0
CN(C)CCn1c(N)nc2ccccc21	0	0	0	0	0	0
c1csc(COc2ccccc2CNC2CCCCC2)c1	?	0	0	0	0	0
COc1ccc(NC(=S)Nc2ccc(Oc3ccccc3)cc2)cc1	0	0	0	0	?	0
NS(=O)(=O)c1ccc(CNC(=O)C(c2ccccc2)c2ccccc2)cc1	0	0	0	0	0	0
